# From ChEMBL document CHEMBL3988442, “University of Dundee, Small-Polar-MMV Screening Library” (2021)
# Among all 48,000 compounds or so, about 13,000 (27%) showed an effect of 50% or more. The list shows a part of the results.
# Tested on: Wolbachia pipientis
# Assay: Anti-Wolbachia Cell-Based Screen
# Format: functional
# Parameters: scale not given: in the data most compounds retested in dose-response had high values
# Conditions: 5 µM
row,Structure (SMILES),Percent Effect [%]
1,O=C(C1CCN(c2ccnc3ccc(Br)cc23)CC1)N1CCOCC1,20.8
2,O=C(c1ccc2[nH]c(=O)[nH]c2c1)N1CCC(Nc2cccnn2)CC1,102.4
3,CC(C)(C#N)CCCS(=O)(=O)c1nccn1-c1cccc(F)c1,-8.679
4,CN(C)c1ccc(CC2CCN(c3cnccn3)CC2)nn1,90.64
5,CS(=O)(=O)N1CCC(Oc2ccc(C(=O)NC3CCCC3)cc2Cl)CC1,-48.27
6,O=C(O)[C@@H]1CN(Cc2ccc3nsnc3c2)C[C@H]1c1ccncc1,20.11
7,COCCN1C(=O)CC[C@@H]2[C@H]1CCN2Cc1ccc(C)s1.O=C(O)C(F)(F)F,3.422
8,CN(C)c1ccc2c(c1)CN(C(=O)c1ccnnc1)C2c1cnco1 (stereo not drawn),-12.4
9,COc1ccc(CC(=O)N(C)Cc2nnc3ccccn23)cc1,2.883
10,COc1ncnc2c1CCN(CC1CCOC1)CC2 (stereo not drawn),-41.04
11,COc1cccc(-c2n[nH]c3c2CN(C(=O)c2cccc(=O)[nH]2)CC3)c1,-3.168
12,CCc1[nH]c2c(CNC(=O)C3CCN(C)C3)cc(C)cc2c1C (stereo not drawn),-4.959
13,Cc1n[nH]c(C)c1S(=O)(=O)N(C)Cc1nn(C)c(Cl)c1Cl,0.7109
14,COCCN(C)CC1CCCN1S(=O)(=O)c1cccc(F)c1F (stereo not drawn),-7.612
15,COC(=O)c1sc(NCc2ccc(N3CCC(O)CC3)c(F)c2)nc1Cl,-2.093
16,CC1CCCN(Cc2ccc(CNC(=O)NCc3ccon3)cc2)C1 (stereo not drawn),-7.486
17,CS(=O)(=O)NCCC(=O)N1CCC(Cc2ccc(CO)cc2)C1 (stereo not drawn),5.18
18,NS(=O)(=O)c1ccc(NCc2ccccc2F)cc1C(F)(F)F,-7.773
19,CN(C)C(=O)COC[C@]12COC[C@H]1CN(Cc1ccoc1)C2,-6.231
20,CC1(C(=O)NCc2cccnc2Oc2ccc(F)cc2F)CCCNC1 (stereo not drawn),-10.63
21,CC(Cn1cc(Cl)cn1)C(=O)Nc1ccc(CN2CCCCCC2)cc1 (stereo not drawn),106.4
22,CN1CCC2(COCCN(Cc3cccc(C#N)c3)C2)C1.O=C(O)C(F)(F)F.O=C(O)C(F)(F)F (stereo not drawn),-6.492

row,Structure (SMILES),Percent Effect [%]
1,CSCCC(=O)N1CCCN(c2ccccc2C)CC1,-1.705
2,c1ccc(-c2cnc(CN3CCCC3Cn3cncn3)o2)cc1 (stereo not drawn),-9.309
3,Cn1cc(Br)c(=O)c(NS(=O)(=O)c2cc(F)ccc2Cl)c1,-8.345
4,O=C1CC(NS(=O)(=O)NCc2ccccc2)CN1c1ccccc1Cl (stereo not drawn),6.599
5,Cc1noc(C2(NC(=O)c3cccnc3O)CCCCC2)n1,14.46
6,CC(C)C(=O)NS(=O)(=O)c1ccc2c(c1)N(C)CCC2,-5.146
7,Cl.Cl.FC(F)(F)c1cccc(-c2c[nH]c(C3CCCN3)n2)c1 (stereo not drawn),-28.55
8,COCCNC(=O)c1cc(S(=O)(=O)N2CCCCCC2)cs1,97.81
9,COc1cccc(CN(C(=O)Nc2nncs2)C2CCC(O)CC2)c1 (stereo not drawn),4.875
10,Cc1cccc(C(=O)Nc2ccc(OC3CCN(C)CC3)cc2)c1,-4.145
11,CN(C)C(=O)c1cccc(CN2CCOC(Cn3cccn3)C2)c1 (stereo not drawn),104.7
12,CCN1CC2(CCN(CCOCCO)CC2)CC(c2ccccc2)C1=O (stereo not drawn),6.251
13,CC(=O)NCCc1ccc(S(=O)(=O)N(CC(C)C)C(C)C)s1,-14.51
14,Cc1c(C(=O)N2CCCC2c2cnn(C)c2)cnn1-c1ccccc1 (stereo not drawn),112.8
15,CC(c1ccco1)N(C(=O)Cn1nc2n(c1=O)CCCCC2)C1CC1 (stereo not drawn),105.1
16,CN1C(=O)CCCC12CCCN(C(=O)c1cccc(C(F)(F)F)c1)C2 (stereo not drawn),112.4
17,OC(CN1CCC(c2ccn[nH]2)CC1)c1ccccc1F (stereo not drawn),96.43
18,O=C(CCCc1cn[nH]c1)N1CCOCC(O)C1 (stereo not drawn),-4.397
19,CC1(C)CC(CN2CCC3(CCC(=O)N(CCO)C3)CC2)CCO1 (stereo not drawn),-24.07
20,CC(=O)N1CCC(c2nccnc2Nc2ncc(C)s2)CC1,69.11
21,CNC(=O)C1(c2cnccn2)CCCN1C(=O)c1ccccn1 (stereo not drawn),81.35
22,CCOCCNC(=O)c1cccnc1Sc1cc(OC)ccc1OC,152.7

row,Structure (SMILES),Percent Effect [%]
1,Cc1cc(NC(=O)Cc2ccc3c(c2)OCO3)n(C)n1,120.5
2,Cc1noc(-c2cnc(NC3CC3)nc2-c2ccco2)c1C,112.5
3,CC(C)(C)c1nc(CN2CCCC2CCc2ccccc2)no1 (stereo not drawn),0.152
4,Cn1ccc(C(=O)N2CCC(Cc3cnc4[nH]ccc4c3)CC2)n1,-9.979
5,CC(C)n1ccnc1CN1CCOC(C)(C(=O)N2CCOCC2)C1 (stereo not drawn),127.3
6,CN1CC[C@]2(CN(C(=O)[C@H]3CCCO3)C[C@H]2c2ccccc2)C1=O,-10.86
7,Cc1ccc(-n2cc(CN3CCOCC3)c(-c3cccc(C)c3)n2)cc1,0.1947
8,COCCN1CCN(Cc2cccc(OCC(N)=O)c2)CC1C (stereo not drawn),-2.971
9,COCC1CN(C(=O)c2cccs2)Cc2nccn2C1 (stereo not drawn),-51.2
10,Cc1ccc(-c2ccnc(N(C)CC3CCCN3C)n2)c(C)n1 (stereo not drawn),123
11,Cc1ccc2[nH]c(CN(C)c3cc(CN)nc(C)n3)nc2c1,-0.384
12,CC(=O)N(Cc1ncc(C)o1)C1CCN(Cc2ccccc2F)C1 (stereo not drawn),139.2
13,CCC(CC(=O)Nc1ccc2c(c1)CC(=O)N2)c1ccccc1 (stereo not drawn),3.416
14,CCCN(CC)c1ccc(C(=O)N2CCCC2c2cnn(C)c2)cn1 (stereo not drawn),104.2
15,CCCc1nc(C)c(CNc2nc(C)nc3oc(C)nc23)s1,10.41
16,O=C1CC2(CCN(Cc3cccs3)C2)CN1c1cccc(F)c1 (stereo not drawn),17.5
17,CC(=O)Nc1nc(CN2CCOC(Cn3nc(C)cc3C)C2)cs1 (stereo not drawn),94.09
18,Cc1nc(C2CCN(C)CC2)cc(N2CCOc3ccc(Cl)cc3C2)n1,-7.272
19,NC(=O)CCn1cc(CNCCCc2csc(N)n2)c2ccccc21,2.752
20,CCOc1ccc(SCCNS(=O)(=O)CC)cc1,37.47
21,O=C(C1SCCc2sccc21)N1CCN(CCO)CC1 (stereo not drawn),1.361
22,CCC[C@@H]1CN(Cc2cnc3c(S(C)(=O)=O)cnn3c2)C[C@H]1N(C)C,-11.35

row,Structure (SMILES),Percent Effect [%]
1,c1ccn2c(C3CCCN3Cc3nc(C4CC4)no3)nnc2c1 (stereo not drawn),89.02
2,COCCN1CCN(Cc2ccc(F)c(C)c2)[C@H]2CS(=O)(=O)C[C@H]21,-0.5112
3,O=C(NCC1(O)CCSC1)c1cccc(-n2cccn2)c1 (stereo not drawn),105.6
4,CC(=O)NC[C@]1(O)CCN(C(=O)c2ccc3c(c2)CCC3)C[C@H]1O,101.7
5,O=C(NCc1cccnc1)c1ccc2nccn2c1,107.5
6,CCNc1ncc(C(=O)NC2COC3(CCCC3)C2)cn1 (stereo not drawn),-5.692
7,O=C1CCCN1CCc1noc(-c2ccsc2)n1,1.002
8,CCNC(=O)[C@@H]1C[C@H](NC(=O)c2cc(=O)[nH]c3ccc(C)cc23)CN1C,116.2
9,O=C1CCCN1Cc1ncn2c1CN(C(=O)Cc1ccccc1)CCC2,99.41
10,c1ccc(-n2ncc(CNCC3CCCN3c3cccnn3)n2)cc1 (stereo not drawn),8.726
11,COCc1cc(NCCc2ccc(F)cc2)n2nccc2n1,-0.9559
12,Cc1ccc(CSc2nc(N)cc(NCCC(=O)N3CCCC3)n2)cc1,92.81
13,COc1ccc(CN(C)C(=O)c2nnc(CN(C)C)o2)cc1,-11.59
14,COCc1noc(CNc2nc(C3CCCC3)nc3c2CCNCC3)n1,-2.329
15,Cn1cc(N2CCC(NC(=O)c3ccccc3Cl)C2=O)cn1 (stereo not drawn),-3.21
16,COc1ccc(CNCCc2cccc(C(N)=O)c2)cc1C,-2.965
17,CN1CCCCC12Cc1ccccc1CN(C(=O)C1CCCC1)C2 (stereo not drawn),124.9
18,N#Cc1c(Cl)nsc1NCc1ccc(N2CCSCC2)cc1,-6.213
19,c1ccc(CN2CCN(c3ccc4nncn4n3)CC2)nc1,81.68
20,CN1CCC2(CC1)CN(C)C(=O)C[C@@H]2C(F)(F)F,-12.83
21,Cc1cc(F)ccc1C(=O)N1C[C@@H]2COC[C@]2(COCC2CC2)C1,3.024
22,O=C1CCCN1Cc1ncn2c1CN(S(=O)(=O)c1cccs1)CCC2,-2.152

row,Structure (SMILES),Percent Effect [%]
1,N[C@H]1CN(C(=O)c2ccc(CO)cc2)C[C@@H]1C1CC1,-11.41
2,O=C(c1ccc(-n2cccn2)nc1)N1CCC(Nc2cccnn2)CC1,-1.733
3,CS(=O)(=O)NCCN1CCSCC1c1ccc(Cl)cc1 (stereo not drawn),7.054
4,CC(=O)Nc1ccc(Cl)c(C(=O)N(C)C(C)c2nccs2)c1 (stereo not drawn),18.16
5,Cc1cccc(-n2nc(CC(C)C)nc2CCn2ccc(=O)[nH]c2=O)c1,22.44
6,O=C(O)C(F)(F)F.O=C([C@H]1CN(Cc2ccoc2)C[C@H]2OCC[C@@H]12)N1CCCCO1,-7.154
7,O=C(O)C(F)(F)F.O=C(O)[C@]12CCCN(Cc3ccco3)C[C@H]1CN(c1ncccn1)C2,0.3269
8,O=C(O)c1c[nH]c2cc(NS(=O)(=O)c3cc(F)ccc3Cl)ccc12,93.61
9,CC(C)c1cc(CN2CCC(CC(=O)O)CC2)no1,25.42
10,Cc1cc(C(=O)N2CCOC(c3nc(C)n[nH]3)C2)[nH]n1 (stereo not drawn),-1.43
11,CNC(=O)c1ccc(CN(C(C)C)C(C)C)o1.Cl,-8.523
12,COc1ncccc1CNC1CCc2c(ccc(=O)n2C)C1.O=C(O)C(F)(F)F.O=C(O)C(F)(F)F (stereo not drawn),100.1
13,COC(=O)c1ccc(OCC(=O)N(C)Cc2ccsc2)c(OC)c1,0.9882
14,Cn1nc(CNC(=O)C2COc3ccccc3O2)cc1C1CC1 (stereo not drawn),-7.331
15,CC(C)c1nc(C2CCCN2c2cnc3cc(F)c(F)cc3n2)no1 (stereo not drawn),4.6
16,CCn1ncnc1C(C)Nc1cc(C)c2ccc(SC)cc2n1 (stereo not drawn),-5.818
17,CCn1ccnc1C1CCCN(C(=O)c2sc(C)nc2C)C1 (stereo not drawn),-9.404
18,O=C([C@H]1C[C@H]2OCC[C@H]2N(C(=O)C2CCOCC2)C1)N1CCCCO1,-4.541
19,O=C(N1CCOCC1)N1CCOC[C@H](Oc2ccc(C(F)(F)F)cc2)C1,-17.33
20,Cc1ncsc1CN1CC[C@H]2OCC[C@@]2(C(=O)NC(C)C)C1.O=C(O)C(F)(F)F,3.331
